From PubChem BioAssay
For some of these results: Entries with a potency or affinity are not part of this list. Activity calls are given as the source filed them. Unless noted, no rule for the calls is given here.

Assays:
[1] = antimalarial activity against Dd2 strain (AID 2302;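 active = growth inhibition above 50% at the single 2 µM test dose, taken to imply half-maximal potency below 2 µM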;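 also: 0% = DMSO untreated growth and 100% = chloroquine plus artemisinin killed control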); conditions: P. falciparum Dd2 in RBCs, LDH growth readout, 72 h; at 2 µM; stronger effect = higher value
[2] = HepG2 cytotoxicity, primary screen, cytotoxicity control for P. falciparum antimalarial project, cell-based, ATP luminescence (AID 2303;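 active = inhibition above 50%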;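 also: 0% = DMSO wells and 100% = digitonin-killed cells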); conditions: HepG2 viability, 24-48 h, at 10 µM, stronger effect = higher value
[3] = molecular target: L-lactate dehydrogenase (Plasmodium falciparum (isolate CDC / Honduras)) (UniProt Q27743); assay: PfLDH activity inhibition – cell lysate, 3D7 strain, counter-screen for P. falciparum growth inhibition project (AID 2304);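 also: 0% = vehicle and 100% = reference inhibitor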; conditions: P. falciparum 3D7 crude extract, LDH APAD/NBT absorbance; at 2 µM; stronger effect = higher value
L-lactate dehydrogenase (Plasmodium falciparum (isolate CDC / Honduras)), sequence (Q27743 whole entry, looked up): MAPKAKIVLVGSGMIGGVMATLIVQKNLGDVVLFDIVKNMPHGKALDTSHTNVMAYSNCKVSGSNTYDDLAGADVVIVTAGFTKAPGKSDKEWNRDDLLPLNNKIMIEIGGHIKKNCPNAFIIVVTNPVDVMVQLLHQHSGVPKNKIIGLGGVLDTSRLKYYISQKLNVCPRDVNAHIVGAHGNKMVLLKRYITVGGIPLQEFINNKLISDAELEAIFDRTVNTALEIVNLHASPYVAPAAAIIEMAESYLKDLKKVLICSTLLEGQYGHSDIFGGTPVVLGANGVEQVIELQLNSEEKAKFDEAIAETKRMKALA

[4] = inhibition of 3D7 malaria parasite growth – strain 3D7 (AID 2306);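 also: 0% = DMSO wells and 100% = chloroquine plus artemisinin control wells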; conditions: P. falciparum 3D7 erythrocytic growth, LDH absorbance, 72 h; at 2 µM; stronger effect = higher value
[5] = molecular target: Calcium-dependent protein kinase 1 (Plasmodium falciparum (isolate 3D7)) (UniProt P62344); assay: PfCDPK1 kinase inhibitors, biochemical, TCAMS library (AID 1159585; cut-off not given, nearly all actives have IC50 up to about 0.98 µM;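 also: inhibitors leave more ATP so luminescence rises with inhibition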); conditions: recombinant PfCDPK1, Kinase-Glo ATP depletion luminescence
Calcium-dependent protein kinase 1 (Plasmodium falciparum (isolate 3D7)), sequence (P62344 whole entry, looked up): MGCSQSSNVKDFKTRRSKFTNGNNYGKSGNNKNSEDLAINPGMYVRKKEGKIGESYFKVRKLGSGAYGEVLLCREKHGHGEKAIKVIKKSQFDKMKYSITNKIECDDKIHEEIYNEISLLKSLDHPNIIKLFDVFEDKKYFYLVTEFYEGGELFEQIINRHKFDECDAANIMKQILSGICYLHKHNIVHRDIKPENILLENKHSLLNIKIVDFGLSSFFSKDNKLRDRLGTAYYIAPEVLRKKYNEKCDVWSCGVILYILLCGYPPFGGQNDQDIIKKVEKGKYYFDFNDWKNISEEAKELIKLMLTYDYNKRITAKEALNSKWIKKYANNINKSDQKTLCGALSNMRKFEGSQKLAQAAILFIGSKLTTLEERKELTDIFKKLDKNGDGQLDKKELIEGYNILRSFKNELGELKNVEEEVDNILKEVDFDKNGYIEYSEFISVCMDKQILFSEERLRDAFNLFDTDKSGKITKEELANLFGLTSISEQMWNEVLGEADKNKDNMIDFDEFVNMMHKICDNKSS

[6] = molecular target: Plasmodium falciparum protein kinase 6 (PK6, PF3D7_1337100) (UniProt Q8IDW1); assay: PfPK6 kinase inhibitors, biochemical, TCAMS library (AID 1159586); conditions: recombinant PfPK6, Kinase-Glo ATP depletion luminescence
Plasmodium falciparum protein kinase 6 (PK6, PF3D7_1337100), sequence (Q8IDW1 1-305): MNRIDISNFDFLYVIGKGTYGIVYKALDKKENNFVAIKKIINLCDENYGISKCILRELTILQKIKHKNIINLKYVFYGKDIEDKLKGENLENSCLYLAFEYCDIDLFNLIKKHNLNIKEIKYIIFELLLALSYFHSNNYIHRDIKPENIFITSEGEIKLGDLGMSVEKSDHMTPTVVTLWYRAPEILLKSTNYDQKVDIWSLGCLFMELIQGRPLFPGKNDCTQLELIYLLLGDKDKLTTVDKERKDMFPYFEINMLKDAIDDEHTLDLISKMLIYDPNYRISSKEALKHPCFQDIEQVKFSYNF

[7] = molecular target: Protein kinase 7 (PK7), Plasmodium falciparum 3D7 (PF3D7_0213400) (UniProt Q7YTF7); assay: inhibition of Plasmodium PK7 catalytic activity – biochemical, TCAMS antimalarial set, Kinase-Glo luminescence (AID 1159587); conditions: recombinant PfPK7, Kinase-Glo ATP depletion luminescence
Protein kinase 7 (PK7), Plasmodium falciparum 3D7 (PF3D7_0213400), sequence (Q7YTF7 1-343): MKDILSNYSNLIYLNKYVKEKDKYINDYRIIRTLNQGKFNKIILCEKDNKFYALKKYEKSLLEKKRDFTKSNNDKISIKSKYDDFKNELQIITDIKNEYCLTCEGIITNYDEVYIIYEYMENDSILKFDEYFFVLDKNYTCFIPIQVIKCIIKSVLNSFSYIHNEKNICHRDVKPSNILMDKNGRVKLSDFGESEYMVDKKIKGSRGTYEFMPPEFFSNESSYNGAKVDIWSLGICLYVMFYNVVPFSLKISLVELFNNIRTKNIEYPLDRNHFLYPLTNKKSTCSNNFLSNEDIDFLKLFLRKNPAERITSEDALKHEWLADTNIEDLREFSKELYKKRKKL

[8] = molecular target: Calcium-dependent protein kinase 4 (Plasmodium falciparum (isolate 3D7)) (UniProt Q8IBS5); assay: PfCDPK4 kinase inhibitors, biochemical, TCAMS library (AID 1159588; cut-off not given, nearly all actives have IC50 up to about 0.91 µM); conditions: recombinant PfCDPK4, Kinase-Glo ATP depletion luminescence
Calcium-dependent protein kinase 4 (Plasmodium falciparum (isolate 3D7)), sequence (Q8IBS5 whole entry, looked up): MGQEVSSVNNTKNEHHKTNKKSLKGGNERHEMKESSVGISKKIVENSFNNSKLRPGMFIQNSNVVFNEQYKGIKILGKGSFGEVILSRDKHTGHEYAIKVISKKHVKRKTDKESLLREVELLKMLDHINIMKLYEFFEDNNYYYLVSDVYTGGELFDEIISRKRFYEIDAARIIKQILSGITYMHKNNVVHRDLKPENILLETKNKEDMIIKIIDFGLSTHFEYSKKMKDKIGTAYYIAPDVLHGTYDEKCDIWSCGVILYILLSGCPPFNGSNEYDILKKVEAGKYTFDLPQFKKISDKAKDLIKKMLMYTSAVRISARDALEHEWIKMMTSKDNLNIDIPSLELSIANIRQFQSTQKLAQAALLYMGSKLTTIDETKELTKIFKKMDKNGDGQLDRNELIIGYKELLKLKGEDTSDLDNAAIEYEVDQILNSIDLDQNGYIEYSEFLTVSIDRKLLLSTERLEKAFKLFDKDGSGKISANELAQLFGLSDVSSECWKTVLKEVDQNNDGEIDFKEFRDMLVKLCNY

COc1ccc(C(=O)[C@H]2C[C@@H]2CN(C)CCC(O)c2ccc(Cl)c(Cl)c2)cc1 (stereo partly drawn)
inactive: inhibition [2] 24% | inhibition [3] -8% | outcome [5] | outcome [6] | outcome [7] | outcome [8]
active: growth inhibition [1] 86% | growth inhibition [4] 94%

CC(C)CCN(Cc1cncn1Cc1cccc(C(F)(F)F)c1)C(=O)c1ccccc1C#N
inactive: inhibition [2] -4% | inhibition [3] -2% | outcome [5] | outcome [6] | outcome [7] | outcome [8]
active: growth inhibition [1] 96% | growth inhibition [4] 99%

COc1ccc2[nH]c(C(=O)Nc3ccc4nc(-c5ccccc5)[nH]c4c3)cc2c1
inactive: growth inhibition [1] 23% | inhibition [3] -1% | outcome [5] | outcome [6] | outcome [7] | outcome [8]
active: inhibition [2] 51% | growth inhibition [4] 96%

CCNC(=O)NC1CCN(Cc2c(-c3cccs3)nc3ccccc3c2C(=O)N[C@@H](C)C2CCCCC2)CC1
active: growth inhibition [1] 96% | growth inhibition [4] 95%
inactive: inhibition [2] -1% | inhibition [3] -2% | outcome [5] | outcome [6] | outcome [7] | outcome [8]

CCNc1cc(C)nc(Nc2ccc(NC(=O)c3ccc(OC)c(OC)c3)cc2)n1
active: growth inhibition [1] 65% | growth inhibition [4] 101%
inactive: inhibition [2] 19% | inhibition [3] 0% | outcome [5] | outcome [6] | outcome [7] | outcome [8]

CCn1c(-c2ccccc2)cc2nnc3ccccc3c21
active: growth inhibition [1] 87% | growth inhibition [4] 92%
inactive: inhibition [2] 34% | inhibition [3] 5% | outcome [5] | outcome [6] | outcome [7] | outcome [8]

Fc1ccc2nc(-c3cccc(-c4ccc(CN5CCN(c6cnccn6)CC5)cc4)c3)[nH]c2c1
active: growth inhibition [4] 96%
inactive: growth inhibition [1] 31% | inhibition [2] 19% | inhibition [3] -4% | outcome [5] | outcome [6] | outcome [7] | outcome [8]

NCc1ccc(CNCc2ccc(-c3ccc(-c4nc5ccc(F)cc5[nH]4)cc3)cc2)cc1
active: growth inhibition [1] 99% | growth inhibition [4] 100%
inactive: inhibition [2] 12% | inhibition [3] -3% | outcome [5] | outcome [6] | outcome [7] | outcome [8]

O=C(Cc1ccccc1)NC(c1ccccc1)c1ccc2cccnc2c1O (stereo not drawn)
active: growth inhibition [1] 61% | growth inhibition [4] 89%
inactive: inhibition [2] 49% | inhibition [3] 3% | outcome [5] | outcome [6] | outcome [7] | outcome [8]

COc1ccc(-c2ccccc2CNc2nc(NCCc3ccc(O)cc3)nc(N3CCNCC3)n2)cc1
inactive: growth inhibition [1] 3% | inhibition [2] 48% | inhibition [3] -3% | outcome [5] | outcome [6] | outcome [7] | outcome [8]
active: growth inhibition [4] 86%

O=S(=O)(NCCN1CCCC1)c1cccc(-c2cccc(CNCc3ccccc3)c2)c1
active: growth inhibition [1] 73% | growth inhibition [4] 97%
inactive: inhibition [2] 32% | inhibition [3] -7% | outcome [5] | outcome [6] | outcome [7] | outcome [8]

CCc1ccc(NC(=O)c2ccc(CN3CCCN(Cc4cccc(Cl)c4)CC3)cc2)cc1
active: inhibition [2] 50% | growth inhibition [4] 84%
inactive: growth inhibition [1] 2% | inhibition [3] 5% | outcome [5] | outcome [6] | outcome [7] | outcome [8]

O=C(Cc1cnc[nH]1)Nc1cccc(-c2cccc(-c3nc4ccccc4[nH]3)c2)c1
active: growth inhibition [1] 60% | growth inhibition [4] 97%
inactive: inhibition [2] 24% | inhibition [3] -2% | outcome [5] | outcome [6] | outcome [7] | outcome [8]

Fc1cc(Cl)ccc1Nc1ccnc2cc(-c3ccc(CN4CCNCC4)o3)ccc12
inactive: inhibition [2] 16% | inhibition [3] 1% | outcome [5] | outcome [6] | outcome [7] | outcome [8]
active: growth inhibition [1] 99% | growth inhibition [4] 100%

COc1ccc2c(NN=Cc3ccccc3)ccnc2c1
active: growth inhibition [1] 98% | growth inhibition [4] 101%
inactive: inhibition [2] 18% | inhibition [3] -5% | outcome [5] | outcome [6] | outcome [7] | outcome [8]

CCN(CC(C)O)C(=O)c1ccc(-c2cccc(-c3nc4c(C)cccc4[nH]3)c2)cc1 (stereo not drawn)
active: growth inhibition [4] 100%
inactive: growth inhibition [1] 32% | inhibition [2] 28% | inhibition [3] -2% | outcome [5] | outcome [6] | outcome [7] | outcome [8]

COc1ccc(-c2cn3c(C(=O)Nc4ccccc4Cl)c(-c4ccccc4)c4c3n2CCCC4)cc1
inactive: growth inhibition [1] 1% | inhibition [2] 7% | inhibition [3] -4% | outcome [5] | outcome [6] | outcome [7] | outcome [8]
active: growth inhibition [4] 100%

O=C(NC1CC1)C1CCN(Cc2cc3ccccc3n2Cc2ccc(Cl)cc2)CC1
active: growth inhibition [1] 96% | growth inhibition [4] 95%
inactive: inhibition [2] 16% | inhibition [3] -1% | outcome [5] | outcome [6] | outcome [7] | outcome [8]

O=C(Cc1ccccc1)NC(CCN1CCC(O)(c2cccc(C(F)(F)F)c2)CC1)c1ccc(Cl)c(Cl)c1 (stereo not drawn)
inactive: growth inhibition [1] 32% | inhibition [2] 25% | inhibition [3] 1% | outcome [5] | outcome [6] | outcome [7] | outcome [8]
active: growth inhibition [4] 96%

NS(=O)(=O)c1ccc(CNc2ccc3ncc(-c4ccc(OC(F)(F)F)cc4)n3n2)cc1
active: growth inhibition [1] 99% | growth inhibition [4] 97%
inactive: inhibition [2] 10% | inhibition [3] -7% | outcome [5] | outcome [6] | outcome [7] | outcome [8]

CN(C)CCN(C)Cc1ccc(-c2ccc3c(Nc4ccc(F)cc4Cl)ccnc3c2)o1
inactive: inhibition [2] 31% | inhibition [3] 5% | outcome [5] | outcome [6] | outcome [7] | outcome [8]
active: growth inhibition [1] 100% | growth inhibition [4] 101%

N#Cc1cccc(/C=C/C(=O)NC2CCC(CCN3CCc4ccc(-c5cnccn5)cc4CC3)CC2)c1 (stereo not drawn)
inactive: growth inhibition [1] 47% | inhibition [2] 22% | inhibition [3] -1% | outcome [5] | outcome [6] | outcome [7] | outcome [8]
active: growth inhibition [4] 93%

CCN(CCNS(C)(=O)=O)c1ccc(N)c(C)c1
active: growth inhibition [4] 91%
inactive: growth inhibition [1] 11% | inhibition [2] -4% | inhibition [3] -4% | outcome [5] | outcome [6] | outcome [7] | outcome [8]

CCCN(CCC)C(=O)c1cc(-c2cccc(C)c2)nc2ccccc12
active: growth inhibition [1] 59% | growth inhibition [4] 86%
inactive: inhibition [2] 17% | inhibition [3] -6% | outcome [5] | outcome [6] | outcome [7] | outcome [8]

Cc1ccc2nc3sc(C(=O)NCCCN4CCC(N5CCCCC5)CC4)cc3cc2c1
active: growth inhibition [1] 71% | growth inhibition [4] 103%
inactive: inhibition [2] 11% | inhibition [3] -5% | outcome [5] | outcome [6] | outcome [7] | outcome [8]

CCN(CC)c1nc(-c2ccccc2)cc(-c2ccccc2)c1C#N
active: growth inhibition [1] 66% | growth inhibition [4] 100%
inactive: inhibition [2] -7% | inhibition [3] 2% | outcome [5] | outcome [6] | outcome [7] | outcome [8]

CCCCCCCC1CCN(C[C@H](O)c2ccnc3ccc(OC)cc23)CC1
inactive: inhibition [2] 23% | inhibition [3] 3% | outcome [5] | outcome [6] | outcome [7] | outcome [8]
active: growth inhibition [1] 81% | growth inhibition [4] 94%

CC(C)c1cccc(C(C)C)c1NC(=O)NNC(=O)c1ccc(CCN2CCC(c3nc(COCC(F)(F)F)c(-c4ccc(F)cc4)o3)CC2)cc1
inactive: growth inhibition [1] 34% | inhibition [3] -2% | outcome [5] | outcome [6] | outcome [7] | outcome [8]
active: inhibition [2] 61% | growth inhibition [4] 88%

CN(C)C(=O)c1ccc(CN(Cc2cccc(OC(C)(C)C)c2)Cc2ccc3c(c2)OCCO3)cc1
inactive: inhibition [2] 0% | inhibition [3] -2% | outcome [5] | outcome [6] | outcome [7] | outcome [8]
active: growth inhibition [1] 96% | growth inhibition [4] 96%

CCOc1ccc(C(C)NC(=O)Nc2ccccc2)cc1OCC (stereo not drawn)
inactive: inhibition [2] 14% | inhibition [3] 1% | outcome [5] | outcome [6] | outcome [7] | outcome [8]
active: growth inhibition [1] 95% | growth inhibition [4] 96%

Cc1noc(C)c1-c1ccc2c(Nc3nccc4ccccc34)c(C(N)=O)cnc2c1
active: growth inhibition [1] 99% | inhibition [2] 100% | growth inhibition [4] 100%
inactive: inhibition [3] 1% | outcome [5] | outcome [6] | outcome [7] | outcome [8]

CCCCCCN1CCCN(Cc2ccc(C(=O)Nc3ccc(C(C)C)cc3)cc2)CC1
inactive: inhibition [2] 40% | inhibition [3] -4% | outcome [5] | outcome [6] | outcome [7] | outcome [8]
active: growth inhibition [1] 50% | growth inhibition [4] 93%

Clc1ccccc1CCNCC1CCN(CC2CCCCC2)CC1
inactive: growth inhibition [1] 38% | inhibition [2] 45% | inhibition [3] -5% | outcome [5] | outcome [6] | outcome [7] | outcome [8]
active: growth inhibition [4] 97%

O=C(Nc1ccc2c(c1)CCCN2S(=O)(=O)c1cccs1)c1cc([N+](=O)[O-])ccc1Cl
active: growth inhibition [1] 95% | growth inhibition [4] 93%
inactive: inhibition [2] 29% | inhibition [3] 3% | outcome [5] | outcome [6] | outcome [7] | outcome [8]

O=C1C[C@@H]([S@@](=O)Cc2nccs2)N1CCOCCCCCCc1ccc(Cl)cc1
active: growth inhibition [4] 91%
inactive: growth inhibition [1] 0% | inhibition [2] -4% | inhibition [3] 1% | outcome [5] | outcome [6] | outcome [7] | outcome [8]

COc1ccc(CCC(C)N2C[C@@H](N)[C@H](c3cn(C)c4cnccc34)C2)cc1 (stereo partly drawn)
inactive: growth inhibition [1] -4% | inhibition [2] 5% | inhibition [3] -1% | outcome [5] | outcome [6] | outcome [7] | outcome [8]
active: growth inhibition [4] 98%

Cc1cccc2[nH]c(-c3cccc(-c4ccc(NC(=O)CC5NC(=O)c6ccccc65)cc4)c3)nc12 (stereo not drawn)
inactive: inhibition [2] 30% | inhibition [3] -7% | outcome [5] | outcome [6] | outcome [7] | outcome [8]
active: growth inhibition [1] 67% | growth inhibition [4] 100%

CC1(C)N=C(N)N=C(N)N1OCC=Cc1ccccc1
inactive: inhibition [3] -3% | outcome [5] | outcome [6] | outcome [7] | outcome [8]
active: growth inhibition [1] 96% | inhibition [2] 62% | growth inhibition [4] 94%

Clc1cccc(CNC2CCN(CC3CCCCC3)CC2)c1
active: growth inhibition [4] 97%
inactive: growth inhibition [1] 24% | inhibition [2] 4% | inhibition [3] -2% | outcome [5] | outcome [6] | outcome [7] | outcome [8]

O=C(Nc1cccc(-c2ccc(-c3nc4ccccc4[nH]3)cc2)c1)Nc1ccc2c(c1)OCO2
active: growth inhibition [4] 90%
inactive: growth inhibition [1] 8% | inhibition [2] 20% | inhibition [3] -1% | outcome [5] | outcome [6] | outcome [7] | outcome [8]

COc1ccc(CNc2nc(NCc3ccc(C(F)(F)F)cc3)c3cc(OC)c(OC)cc3n2)cc1OC
inactive: inhibition [3] -3% | outcome [5] | outcome [6] | outcome [7] | outcome [8]
active: growth inhibition [1] 100% | inhibition [2] 80% | growth inhibition [4] 103%
